# From ChEMBL document CHEMBL3433997, “St. Jude Leishmania screening dataset” (2016)
# Target: Solute carrier family 2, facilitated glucose transporter member 1 (Homo sapiens) (UniProt P11166)
# Test: ST_JUDE_LEISH: Cytotoxicity at 2uM final concentration against transgenic Leishmania Mexicana promastigotes LmGLUT1 that are glucose transport deficient and complemented with the human glucose transporter GLUT1. Activity is measured by DNA content using SYBR green in vitro
# Type: functional
# Sequence of Solute carrier family 2, facilitated glucose transporter member 1 (Homo sapiens) (P11166 whole entry): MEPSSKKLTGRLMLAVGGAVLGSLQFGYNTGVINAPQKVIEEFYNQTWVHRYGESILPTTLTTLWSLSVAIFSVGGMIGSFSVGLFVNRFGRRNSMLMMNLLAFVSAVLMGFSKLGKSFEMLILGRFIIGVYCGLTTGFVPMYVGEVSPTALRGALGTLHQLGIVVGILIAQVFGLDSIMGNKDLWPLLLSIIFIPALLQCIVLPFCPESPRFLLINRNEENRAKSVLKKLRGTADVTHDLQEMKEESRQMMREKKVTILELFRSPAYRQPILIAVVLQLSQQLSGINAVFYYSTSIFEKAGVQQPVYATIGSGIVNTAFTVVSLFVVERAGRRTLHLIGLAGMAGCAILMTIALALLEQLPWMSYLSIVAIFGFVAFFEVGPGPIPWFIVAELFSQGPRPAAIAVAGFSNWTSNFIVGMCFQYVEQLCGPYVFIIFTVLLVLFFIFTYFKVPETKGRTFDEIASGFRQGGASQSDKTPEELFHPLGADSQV
row,SMILES,inhibition [%]
1,COc1ccc(CNCc2ccc(F)cc2)cc1-c1ccc(S(=O)(=O)NCCN2CCCC2)c(C)c1,2.82
2,O=C(NCCN1CCCCC1)c1ccc(CNC(=O)c2ccc(O)c(-c3ccc(Cl)c(Cl)c3)c2)cc1,0.15
3,Cc1cc(Cl)c(Cl)cc1NC(=O)Nc1cccc(C(F)(F)F)c1,1.27
4,CCOc1ccc(C(=O)Nc2cc(Br)c3c(c2)CNCC3)cc1Br,11.7
5,Cc1c(CNCCCNc2nc3cscc3[nH]2)sc(C(F)F)c1Br,6.65
6,Cc1cc(C2CCN(CCCCNC(=O)c3ccc(-c4ccc(C(F)(F)F)cc4)cc3)CC2)c(C)cc1OCC(N)=O,0.54
7,Cc1cc(N2C(N)=NC(N)=NC2(C)C)ccc1Cl,0.08
8,Cc1cc(N[C@@H](CC(C)C)C(=O)Nc2ccccc2)nc(NCCc2ccc(F)cc2)n1,4.85
9,c1ccc(-c2csc(Nc3nc4cc5c(cc4s3)OCO5)n2)nc1,0.62
10,CCOCc1cnc(C)nc1NCC(=O)c1c(C)[nH]c2cc(C)ccc12,-0.21
11,FC(F)(F)Oc1ccc(Nc2cc(-c3ccncc3)nc(-c3cccnc3)n2)cc1,2.18
12,NC(=O)c1ccc(NCC(=O)Nc2cccc(-c3cccc(-c4nc5cc(F)ccc5[nH]4)c3)c2)cc1,-0.29
13,Cc1cccc2nc(-c3ccc(-c4cccc(CNCC5CCCO5)c4)s3)[nH]c12 (stereo not given),13
14,N#Cc1ccc(CN2CCC(Oc3ccc(NC(=O)c4ccccc4)cc3Cl)CC2)cc1,0.83
15,Clc1ccc(CNc2ccnc(NCc3cccnc3N3CCCC3)n2)c(Cl)c1,12.9
16,C#C[C@H]1O[C@@H](n2cnc3c(Nc4cc(Br)cc(C(F)(F)F)c4)ncnc32)[C@H](O)[C@@H]1O,3.1
17,C=CC(C)C1OC(=O)c2cc(OC)cc(OC)c21 (stereo not given),92.2
18,COCCNCc1ncsc1-c1ccc2c(Nc3cc(O)ccc3C)ccnc2c1,1.05
19,Cc1cc(-c2cccc(CNC3CCN(C)CC3)c2)ccc1S(=O)(=O)NCCN1CCCC1,0.26
20,COc1cc(CNC[C@@H](O)[C@H](Cc2ccccc2)NC(=O)c2cc(OC(C)C)cc(N3CCCS3(=O)=O)c2)cc(OC)c1,4.85

row,SMILES,inhibition [%]
1,O=C(NCC1CCN(CCN2CCC(c3cn(CCO)c4ccccc34)CC2)CC1)c1ccc(-c2ccc(C(F)(F)F)cc2)cc1,4.27
2,CC(C)Sc1nc2c(c(=O)n1Cc1ccco1)C1(CCCC1)Cc1ccccc1-2,6.99
3,COc1cc(Br)c(NC(=O)Nc2ccc(C(F)(F)F)c(O[C@@H]3CCN(C)C3)c2)cc1OC,2.53
4,CC(C)CCCC(C)(C)NC[C@@H](O)[C@H](Cc1ccccc1)NC(=O)c1cccc(OCC2CC2)c1,1.19
5,CCOC(=O)c1nc(-c2ccccc2)[nH]c1-n1nc(C)cc1C,1.44
6,Cc1ccc2[nH]c3ccccc3c(=O)c2c1,0.1
7,O=C(CCCC(=O)Nc1ccc(C2=NCCN2)cc1)Nc1ccc(C2=NCCN2)cc1,0.86
8,Oc1ccc(OCc2ccccn2)cc1,3.05
9,COc1ccc2ncc(F)c(CCN3CCC(CNC(=O)C(=O)c4c[nH]c5ccccc45)CC3)c2n1,6.8
10,Cc1cc(Nc2ccccc2)nc(Nc2ccccc2C)n1,5.24
11,Oc1ccc(CCNc2nc(NCc3ccccc3-c3ccc(C(F)(F)F)cc3)nc(N3CCCNCC3)n2)cc1,4.27
12,O=C(Nc1ccc(Cn2ncc(N3CCCNCC3)c(Cl)c2=O)cc1)Nc1cccc(Oc2ccccc2)c1,2.36
13,Nc1c2c(nc3cc(NC(=O)c4ccc([N+](=O)[O-])cc4)ccc13)CCCC2,5.2
14,Oc1ccc2[nH]c(-c3ccc(OC(F)(F)F)cc3)nc2c1CNC1CCCC1,2.65
15,CCc1cc(OC)ccc1C1CCN(CCCCNC(=O)c2ccc(NC(=O)c3ccc(Cl)cc3)cc2)CC1,3.47
16,O=C(/C=C/c1ccc(Cl)c(Cl)c1)NCCCCN1CCC(c2c[nH]c3ccccc23)CC1,-2.39
17,OC1(c2ccccc2)CCN(Cc2cccc(-c3c[nH]c4nc(NC5CCCC5)ncc34)c2)C1 (stereo not given),3.82
18,Cc1cccc(Cn2nc(-c3ccccc3)c(N3CCCCC3)cc2=O)c1,2.58
19,Cc1ccc(NC(=O)c2ccc3ncccc3c2)cc1OC1CCN(Cc2ccc(F)cc2)C1 (stereo not given),1.19
20,COc1ccc(CN2CCCC(N3CC4(OC3=O)c3ccccc3-c3ccccc34)C2)c(O)c1 (stereo not given),5.47

# Target: Hexose transporter 1 (Plasmodium falciparum) (UniProt O97467)
# Test: ST_JUDE_LEISH: Cytotoxicity at 2uM final concentration against transgenic Leishmania Mexicana promastigotes LmPfHT that are glucose transport deficient and complemented with the Plasmodium falciparum hexose transporter. Activity is measured by DNA content using SYBR green in vitro
# Type: functional
row,SMILES,inhibition [%]
1,COc1ccc(CNCc2ccc(F)cc2)cc1-c1ccc(S(=O)(=O)NCCN2CCCC2)c(C)c1,3.53
2,O=C(NCCN1CCCCC1)c1ccc(CNC(=O)c2ccc(O)c(-c3ccc(Cl)c(Cl)c3)c2)cc1,0.04
3,Cc1cc(Cl)c(Cl)cc1NC(=O)Nc1cccc(C(F)(F)F)c1,-0.59
4,CCOc1ccc(C(=O)Nc2cc(Br)c3c(c2)CNCC3)cc1Br,12.7
5,Cc1c(CNCCCNc2nc3cscc3[nH]2)sc(C(F)F)c1Br,4.46
6,Cc1cc(C2CCN(CCCCNC(=O)c3ccc(-c4ccc(C(F)(F)F)cc4)cc3)CC2)c(C)cc1OCC(N)=O,1.14
7,Cc1cc(N2C(N)=NC(N)=NC2(C)C)ccc1Cl,-0.81
8,Cc1cc(N[C@@H](CC(C)C)C(=O)Nc2ccccc2)nc(NCCc2ccc(F)cc2)n1,1.97
9,c1ccc(-c2csc(Nc3nc4cc5c(cc4s3)OCO5)n2)nc1,0.83
10,CCOCc1cnc(C)nc1NCC(=O)c1c(C)[nH]c2cc(C)ccc12,-0.79
11,FC(F)(F)Oc1ccc(Nc2cc(-c3ccncc3)nc(-c3cccnc3)n2)cc1,3.54
12,NC(=O)c1ccc(NCC(=O)Nc2cccc(-c3cccc(-c4nc5cc(F)ccc5[nH]4)c3)c2)cc1,1.39
13,Cc1cccc2nc(-c3ccc(-c4cccc(CNCC5CCCO5)c4)s3)[nH]c12 (stereo not given),11.4
14,N#Cc1ccc(CN2CCC(Oc3ccc(NC(=O)c4ccccc4)cc3Cl)CC2)cc1,-1.16
15,Clc1ccc(CNc2ccnc(NCc3cccnc3N3CCCC3)n2)c(Cl)c1,7.88
16,C#C[C@H]1O[C@@H](n2cnc3c(Nc4cc(Br)cc(C(F)(F)F)c4)ncnc32)[C@H](O)[C@@H]1O,2.11
17,C=CC(C)C1OC(=O)c2cc(OC)cc(OC)c21 (stereo not given),89
18,COCCNCc1ncsc1-c1ccc2c(Nc3cc(O)ccc3C)ccnc2c1,0.61
19,Cc1cc(-c2cccc(CNC3CCN(C)CC3)c2)ccc1S(=O)(=O)NCCN1CCCC1,0.15
20,COc1cc(CNC[C@@H](O)[C@H](Cc2ccccc2)NC(=O)c2cc(OC(C)C)cc(N3CCCS3(=O)=O)c2)cc(OC)c1,4.74

row,SMILES,inhibition [%]
1,O=C(NCC1CCN(CCN2CCC(c3cn(CCO)c4ccccc34)CC2)CC1)c1ccc(-c2ccc(C(F)(F)F)cc2)cc1,5.41
2,CC(C)Sc1nc2c(c(=O)n1Cc1ccco1)C1(CCCC1)Cc1ccccc1-2,4.28
3,COc1cc(Br)c(NC(=O)Nc2ccc(C(F)(F)F)c(O[C@@H]3CCN(C)C3)c2)cc1OC,2.26
4,CC(C)CCCC(C)(C)NC[C@@H](O)[C@H](Cc1ccccc1)NC(=O)c1cccc(OCC2CC2)c1,1.25
5,CCOC(=O)c1nc(-c2ccccc2)[nH]c1-n1nc(C)cc1C,0.92
6,Cc1ccc2[nH]c3ccccc3c(=O)c2c1,1.92
7,O=C(CCCC(=O)Nc1ccc(C2=NCCN2)cc1)Nc1ccc(C2=NCCN2)cc1,0.54
8,Oc1ccc(OCc2ccccn2)cc1,6.09
9,COc1ccc2ncc(F)c(CCN3CCC(CNC(=O)C(=O)c4c[nH]c5ccccc45)CC3)c2n1,7.49
10,Cc1cc(Nc2ccccc2)nc(Nc2ccccc2C)n1,4.32
11,Oc1ccc(CCNc2nc(NCc3ccccc3-c3ccc(C(F)(F)F)cc3)nc(N3CCCNCC3)n2)cc1,2.99
12,O=C(Nc1ccc(Cn2ncc(N3CCCNCC3)c(Cl)c2=O)cc1)Nc1cccc(Oc2ccccc2)c1,2.39
13,Nc1c2c(nc3cc(NC(=O)c4ccc([N+](=O)[O-])cc4)ccc13)CCCC2,9.51
14,Oc1ccc2[nH]c(-c3ccc(OC(F)(F)F)cc3)nc2c1CNC1CCCC1,3.35
15,CCc1cc(OC)ccc1C1CCN(CCCCNC(=O)c2ccc(NC(=O)c3ccc(Cl)cc3)cc2)CC1,5.73
16,O=C(/C=C/c1ccc(Cl)c(Cl)c1)NCCCCN1CCC(c2c[nH]c3ccccc23)CC1,0.39
17,OC1(c2ccccc2)CCN(Cc2cccc(-c3c[nH]c4nc(NC5CCCC5)ncc34)c2)C1 (stereo not given),3.3
18,Cc1cccc(Cn2nc(-c3ccccc3)c(N3CCCCC3)cc2=O)c1,3.01
19,Cc1ccc(NC(=O)c2ccc3ncccc3c2)cc1OC1CCN(Cc2ccc(F)cc2)C1 (stereo not given),0.73
20,COc1ccc(CN2CCCC(N3CC4(OC3=O)c3ccccc3-c3ccccc34)C2)c(O)c1 (stereo not given),4.69
